# Results from PubChem BioAssay (NCI).
# The panel holds about 83,000 compounds, 20% with a hit somewhere; the sample as a whole holds those more often.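 How to read the values: 0–100, growth inhibition (40 = 60% inhibited); 0, no net growth; -100 to 0, cell death (-40 = 40% of starting cells died; -100 = all dead).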 Unmarked numbers belong to inactive results. Calls of active or inactive are those of the source. The calls were made as follows: active = growth percent below 10; inactive = the rest.
# Columns and labels:
# Assay in all cases: NCI-60 one-dose screen, 48 h (100 = growth as untreated, 0 = no growth, -100 = all killed)
# Conditions in all cases: 10 µM unless noted
# T-47D breast = test system: T-47D breast
# BT-549 breast = test system: BT-549 breast
# MDA-MB-435 melanoma = test system: MDA-MB-435 melanoma
# SW-620 colon = test system: SW-620 colon
# MCF7 breast = test system: MCF7 breast
# HCT-116 colon = test system: HCT-116 colon
# HCC-2998 colon = test system: HCC-2998 colon
# KM12 colon = test system: KM12 colon
Structure (SMILES),growth (T-47D breast),growth (BT-549 breast),growth (MDA-MB-435 melanoma),growth (SW-620 colon),growth (MCF7 breast),growth (HCT-116 colon),growth (HCC-2998 colon),growth (KM12 colon)
O=C(OC(OC(=O)c1cc(Cl)cc(Cl)c1)c1cccc2ccccc12)c1ccccc1 (stereo not drawn),98.8%,113%,111%,97.1%,84.8%,93.1%,83.4%,102%
COc1ccc(/C=C/C(=O)c2ccc(Nc3ncnc4ccccc34)cc2)cc1OC,78.6%,56.3%,7.77% (active),27.5%,16.1%,9.59% (active),29.9%,16.3%
CCN(CC)CCSCCCNc1c(C)cnc2cc(Cl)ccc12,96.5%,85.6%,85.1%,88.3%,79.4%,52.9%,91%,91.6%
Cc1cc(NC(=O)c2cnc(N3CCN(CCOCCOCCOCCOCCC(=O)N[C@H](C(=O)N4C[C@H](O)C[C@H]4C(=O)N[C@@H](C)c4ccc(-c5scnc5C)cc4)C(C)(C)C)CC3)cn2)c2ncccc2c1,20.2%,-37.3% (active),-68.3% (active),-39.9% (active),4.01% (active),-60.3% (active),-80.6% (active),-64.6% (active)
O=C(CNCCO)Nc1ccc2ncnc(Nc3ccc(OCc4cccc(F)c4)c(Cl)c3)c2c1,45.2%,80.5%,96.8%,106%,82.5%,64.3%,97%,87%
COc1ccc(Nn2c(SCC(=O)Nc3nc(-c4ccc(Cl)cc4)cs3)nc(C)c2C)cc1,32.9%,53.3%,50.4%,75.2%,20.8%,27.8%,54.2%,43.1%
CN1CCN(CCCNc2nccc(-c3c(-c4ccc(F)c(O)c4)nc4sccn34)n2)S1(=O)=O,90.1%,128%,40.8%,112%,85%,75.9%,108%,94.3%
CC(C)(C)CC(C)(C)Nc1c(-c2ccc(C(F)(F)F)cc2)nc2cnccn12,74.4%,76%,98.8%,102%,66.5%,-5.73% (active),92.1%,83.8%
CNC(=O)NCC1OC(n2cnc3c(NC(=O)Nc4ccccc4)ncnc32)C(O[Si](C)(C)C(C)(C)C)C1O[Si](C)(C)C(C)(C)C (stereo not drawn),13.6%,39.7%,25.9%,36.4%,0.294% (active),0.332% (active),-1.37% (active),-3.66% (active)
CC(=O)OC1CCC2(C)C(CCC3C4CC=C(C(C)=O)C4(C)OC(=O)CC32)C1 (stereo not drawn),17.4%,28.8%,20.4%,-48.7% (active),11.2%,-98.9% (active),73.8%,81.6%
O=C1Nc2c(ccc(Cl)c2Cl)/C1=C/c1ccc(F)cc1,71.2%,99.8%,99.1%,96.4%,37.7%,84.4%,58.1%,85.2%
COc1ccc(-c2nc3sccn3c2/C=C/C(=O)c2cc(OC)c(OC)c(OC)c2)cc1,30.5%,46.9%,29.8%,72.5%,17.2%,42%,71.2%,35.8%
CC(=O)N1c2ccccc2NC2=C(C(=O)N(C)C2(C)C)C1C (stereo not drawn),28.7%,69.5%,-67.8% (active),24.2%,16.4%,24.9%,60.8%,19.8%
Clc1cc(Cl)cc(N2N=C(c3cccc(Nc4ccncc4)c3)CC2c2ccc(Br)cc2)c1 (stereo not drawn),81.1%,112%,-14.7% (active),-72.1% (active),-46.4% (active),108%,-39.9% (active),-34.3% (active)
Cn1c(COC(=O)N2CCCCC2)nc2c(N3CCOCC3)nc(-c3ccccc3)nc21,-38.4% (active),-37.7% (active),-81.9% (active),-69.1% (active),-65.3% (active),-59.3% (active),-76.4% (active),-73.8% (active)
CN1CCN(c2ccc3nc(-c4cc(C(C)(C)C)c(O)c(C(C)(C)C)c4)[nH]c3c2)CC1,63.2%,98.2%,0.049% (active),14.7%,35.6%,23.3%,25.2%,16.9%

Structure (SMILES),growth (T-47D breast),growth (BT-549 breast),growth (MDA-MB-435 melanoma),growth (SW-620 colon),growth (MCF7 breast),growth (HCT-116 colon),growth (HCC-2998 colon),growth (KM12 colon)
CS(=O)(=O)c1ccc(-c2cc(-c3nnc(SCC(=O)Nc4ccc(C(=O)/C=C/c5ccc(Cl)cc5)cc4)n3-c3ccccc3)c3ccccc3n2)cc1,87%,108%,101%,96.9%,92.5%,92.7%,106%,96.8%
COc1ccc(C(=O)c2cc3c(N)c(C(=O)Nc4cccc(OC)c4)sc3nc2C)cc1,62.6%,45.6%,-14.3% (active),30.1%,23.4%,11.1%,19.5%,20.9%
Clc1ccc2c(c1)c(-c1ccccc1)nc1nncn12,98.2%,99.8%,113%,116%,99%,106%,113%,103%
NC(=O)c1ncn(C2OC(CO)C(O)C2O)n1 (stereo not drawn),84.6%,96.8%,107%,70.9%,80.8%,57.5%,92.8%,98.3%
Cc1ccccc1CNc1ccc(N2CCOCC2)cc1,106%,102%,102%,98%,102%,104%,105%,100%
O=C(O)CCCCCCCCCCCCCCC(=O)O,110%,105%,109%,109%,97%,107%,101%,102%
[O-][n+]1ccccc1CCN(O)CCc1cccc[n+]1[O-],100%,101%,105%,102%,102%,94.7%,109%,104%
COc1ccc(C2CC(n3nnnc3-c3ccccc3)=NN2)cc1 (stereo not drawn),46.3%,81.4%,50.1%,50.6%,62%,50.7%,72.3%,49.3%
C=C(C)[C@@H]1CC[C@]2(C(=O)N3CCN(C)CC3)CC[C@]3(C)[C@H](CC[C@@H]4[C@@]5(C)CCC(=O)C(C)(C)[C@@H]5CC[C@]43C)[C@@H]12,65.3%,96.8%,92%,73.5%,59.2%,31.2%,82.1%,80.6%
COc1ccccc1/C=N/NC1=NC2C(N1)N(C)C(=O)N2C (stereo not drawn),101%,101%,103%,99.3%,99.7%,107%,101%,105%
CCC(C)C(N)C(=O)NNc1n[nH]c(=S)n1N (stereo not drawn),104%,104%,103%,96.9%,96.9%,108%,106%,104%
CSc1nnc2c(=O)n(C)c(=O)n(C)c2n1,97.5%,96.4%,95.2%,96.1%,97.8%,106%,105%,93.6%
CC(=O)c1c(-c2ccc(OC(F)(F)F)cc2)nc2ccccn12,80.6%,91.3%,102%,105%,89.8%,80.8%,105%,97%
COc1cc(C(=O)/C=C/c2c(C)n([O-])c3ccc(Cl)cc3[n+]2=O)cc(OC)c1OC,29.8%,64.7%,49.4%,24.2%,30.4%,15.4%,100%,73.1%
CC(=O)[C@@H]1CC[C@]2(C(=O)n3ccnc3)CC[C@]3(C)[C@H](CC[C@@H]4[C@@]5(C)Cc6c([nH]c7ccccc67)C(C)(C)[C@@H]5CC[C@]43C)[C@@H]12,78%,99.1%,101%,90.8%,71.9%,83.9%,109%,84.2%
